PubChem BioAssay
The source made the active and inactive calls.

Experiments:
[1] = compound effects on lung adenocarcinoma cell viability – A549, calcein-AM fluorescence, 48 h, basal, profiling panel (AID 1162); conditions: higher = more signal
[2] = compound effects on differentiated 3T3-L1 adipocyte viability – cell-based, 3T3-L1 adipocytes, calcein-AM fluorescence, 48 h, basal, profiling panel (AID 1163); conditions: 3T3-L1 adipocytes viability, higher = more signal
[3] = compound effects on hepatocellular carcinoma cell viability – HepG2, calcein-AM fluorescence, 48 h, basal, profiling panel (AID 1164); conditions: higher = more signal
[4] = compound effects on multiple myeloma cell viability – MM1S, calcein-AM fluorescence, 48 h, basal, profiling panel (AID 1165); conditions: higher = more signal
[5] = calcein-AM signal in unstimulated myeloma cells – cell-based, calcein-AM fluorescence, 48 h, PK04 Diversity Set, profiling panel (AID 1166); conditions: RPMI8226 myeloma viability, higher = more signal;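 note: cells grown under basal conditions without added stimulus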
[6] = JC-1 mitochondrial signal, unstimulated HepG2 cells – cell-based, JC-1 fluorescence, 24 h, 100 nL compound, profiling panel (AID 1167); conditions: HepG2 mitochondrial potential, higher = more signal
[7] = JC-1 mitochondrial signal, unstimulated adipocytes – cell-based, JC-1 fluorescence, 3T3-L1 adipocytes, 24 h, 100 nL compound, profiling panel (AID 1168); conditions: JC-1 mitochondrial fluorescence, higher = more signal, called active from +8 up or from −8 down
[8] = JC-1 mitochondrial signal, unstimulated myeloma cells – cell-based, JC-1 fluorescence, RPMI8226, 24 h, 100 nL compound, profiling panel (AID 1169); conditions: JC-1 mitochondrial potential fluorescence, higher = more signal
[9] = JC-1 mitochondrial signal, unstimulated MM1S myeloma – cell-based, JC-1 fluorescence, 24 h, 100 nL compound, profiling panel (AID 1170); conditions: MM1S mitochondrial potential, higher = more signal
[10] = resazurin metabolic signal in A549 cells – cell-based, resazurin fluorescence, 24 h, PK04 Diversity Set, profiling panel (AID 1171); conditions: A549 viability, higher = more signal, called active from +8 up or from −8 down
Note: test concentration not given here.

Structure (SMILES) | z-score [1] | z-score [2] | z-score [3] | z-score [4] | z-score [5] | z-score [6] | z-score [7] | z-score [8] | z-score [9] | z-score [10]
O=C(c1ccccc1)N1Cc2ccccc2[C@@H]2OC(c3ccc(OCCCO)cc3)=N[C@]2(Cc2ccccc2)C1=O | -1.09 | 1.27 | -0.795 | -2.02 | -3.92 | -0.435 | 0.166 (inactive) | -1.11 | 0.106 | -1.57 (inactive)
COc1ccc([Si](C)(C)[C@H]2[C@H](CCn3cc([C@H](O)c4ccccc4)nn3)O[C@@]3(C(=O)N(Cc4cccc(N5CCOC5=O)c4)c4ccccc43)[C@@H]2C)cc1 | 0.377 | 0.283 | 0.243 | -1.32 | -0.332 | -0.242 | -0.537 (inactive) | -0.463 | -0.637 | -1.06 (inactive)
COc1ccc(C(=O)O[C@H]2CC[C@]3(C)C4=C(CCC3C2(C)C)[C@]2(C)CC[C@H]([C@H](C)CCCC(C)C)[C@@]2(C)CC4)cc1 (stereo not given in full) | 0.373 | 0.586 | 0.729 | 0.41 | 0.784 | 2.19 | 0.375 (inactive) | -0.0976 | -1.47 | 0.936 (inactive)
CN1C(=O)C2C=CC(C(O)c3cccs3)N(Nc3ccccc3)C2C1=O (stereo not given) | -0.439 | -0.612 | -0.436 | -1.64 | -0.535 | -0.693 | -0.841 (inactive) | -0.0836 | -0.528 | -0.654 (inactive)
COc1ccc(C(O)C2C=CC3C(=O)N(c4ccccc4)C(=O)C3N2Nc2ccccc2F)cc1OCc1ccccc1 (stereo not given) | -0.0678 | -1.77 | -0.561 | 0.0664 | -0.43 | -1.51 | -0.838 (inactive) | -0.75 | -0.909 | -0.179 (inactive)
COc1ccc(COC2OC[C@]3(C)[C@H]4C5=C(CN3C(=O)OC(C)(C)C)[C@H](C)C(CO)C(CO)C5CC[C@@H]24)cc1 (stereo not given in full) | -0.963 | 0.627 | -0.0917 | 0.0355 | -1.17 | 1.24 | -0.685 (inactive) | 0.429 | 0.0993 | -1.34 (inactive)
COCCOC(=O)N1C(=O)[C@@]2(c3cc(C#CC4(O)CCCCCC4)ccc31)[C@H](c1ccc(O)cc1)N1[C@H](c3ccccc3)[C@H](c3ccccc3)OC(=O)[C@H]1[C@@H]2C(=O)Nc1nc2ccccc2s1 | 0.3 | 0.974 | 0.702 | -1.55 | -1.47 | -2.78 | -1.11 (inactive) | -0.876 | 0.18 | -0.006 (inactive)
CCOC(=O)C[C@H]1[C@H](OC(=O)c2cc3ccccc3oc2=O)[C@@H](NC(=O)Cc2ccc(OC)cc2)c2cc(OCCCO)ccc2N1C(=O)c1ccccc1 | -0.172 | 2.17 | -0.56 | -0.0168 | -0.606 | -0.412 | -0.111 (inactive) | -0.135 | -0.244 | -0.714 (inactive)
CC(C)c1ccc(NN2C(C(O)C(c3ccccc3)c3ccccc3)C=CC3C(=O)N(c4ccccc4)C(=O)C32)cc1 (stereo not given) | -0.447 | -0.306 | -0.0211 | -0.535 | -0.967 | -0.988 | -0.8 (inactive) | -0.107 | 0.798 | -2.05 (inactive)
CC(C)[C@@H](CO)NC(=O)[C@H]1[C@@H](c2ccccc2)N(c2ccccc2)O[C@@H]1C | 0.407 | -0.159 | 0.319 | 0.714 | 0.285 | 0.324 | 0.392 (inactive) | 0.354 | -1.11 | 0.959 (inactive)
C=CCOC(=O)[C@@H]1[C@H]2C(=O)O[C@H](c3ccccc3)[C@H](c3ccccc3)N2[C@H](c2ccc(OCCOC(=O)[C@@H]3C[C@@H]4C(=O)N[C@@H](Cc5ccccc5)C(=O)N4[C@@H]3c3ccc(O)cc3)cc2)[C@@]12C(=O)Nc1ccc(I)cc12 | -1.09 | 1.39 | 0.1 | 0.67 | -0.645 | -1.56 | 0.865 (inactive) | -0.451 | -1.38 | 0.128 (inactive)
[N-]=[N+]=Nc1ccccc1C[C@@]1(C(=O)NCCN2CCOCC2)N=C(c2ccc(OCCCO)cc2)O[C@@H]1c1ccccc1 | 0.189 | -0.455 | 0.357 | -0.511 | -0.905 | 2.55 | 0.248 (inactive) | -0.293 | -1.35 | -0.524 (inactive)
C=CC[C@@]1(C(=O)NCc2ccccc2)N=C(c2ccc(OCCCO)cc2)O[C@@H]1c1ccccc1N=[N+]=[N-] | -0.586 | 0.117 | 0.317 | -1.48 | -1.26 | -0.827 | 0.693 (inactive) | -1 | -0.85 | -0.307 (inactive)
[N-]=[N+]=NCc1ccccc1C[C@]1(C(=O)O)N=C(c2ccc(OCCCO)cc2)O[C@H]1c1ccccc1N=[N+]=[N-] | -0.882 | 1.09 | -0.826 | -2.06 | -3.85 | -1.93 | -0.456 (inactive) | -1.05 | -0.887 | -1.77 (inactive)
CC(C)C(CO)N1C(=O)[C@@H]2[C@H]3C(=O)OCC=C[C@H]3OC23C=CCN(C(C)C)C(=O)[C@@H]13 (stereo not given in full) | -0.368 | 0.877 | -0.185 | -0.181 | 0.642 | -0.304 | 0.148 (inactive) | -0.0287 | -0.0116 | 0.711 (inactive)
O=C1OCCC/C=C\[C@H]2OC34C=CCN(Cc5ccccc5)C(=O)[C@H]3N(CCCCCCO)C(=O)[C@@H]4C12 (stereo not given in full) | 2.3 | 0.0451 | 0.685 | 1.85 | 1.05 | 1.54 | 0.948 (inactive) | 0.44 | -1.11 | 1.28 (inactive)
[N-]=[N+]=Nc1ccccc1C[C@]1(C(N)=O)N=C(c2ccc(OCCCO)cc2)O[C@H]1c1ccccc1 | 0.0914 | 0.124 | -0.0857 | -1.9 | -0.495 | -0.543 | -0.387 (inactive) | -0.265 | -0.0874 | 0.453 (inactive)
C=CCN(Cc1ccccc1)C(=O)C(c1cccs1)N(CCOCCO)C(=O)/C=C\C(=O)O (stereo not given) | 0.902 | 0.345 | 0.849 | 1.62 | 1 | -0.138 | 0.0415 (inactive) | 0.158 | -1.37 | -0.221 (inactive)
COc1cc2c(cc1OC)CN(C(=O)[C@@H]1[C@H]3C(=O)O[C@H](c4ccccc4)[C@H](c4ccccc4)N3[C@H](c3ccc(O)cc3)[C@@]13C(=O)Nc1ccc(C#CC4(O)CCCCCC4)cc13)CC2 | 0.192 | 0.284 | 1.37 | 0.132 | -0.0905 | -0.769 | -0.771 (inactive) | -0.767 | -0.401 | 1.05 (inactive)
CC(C)c1ccc(NN2C(C(O)c3cc(C(F)(F)F)cc(C(F)(F)F)c3)C=CC3C(=O)N(c4ccccc4)C(=O)C32)cc1 (stereo not given) | -2.37 | 0.15 | -3.12 | -3.4 | -4.14 | -2.69 | -0.414 (inactive) | -0.873 | -1.57 | -2.11 (inactive)
CC(CO)N1C(=O)[C@@H]2C3C(=O)OCCC/C=C\[C@H]3OC23C=CCN(c2ccc4ccccc4c2)C(=O)[C@@H]13 (stereo not given in full) | 0.149 | -0.0935 | 1.14 | 1.74 | 0.931 | 0.811 | -0.373 (inactive) | -0.713 | -0.832 | 0.315 (inactive)
C=CCNC(=O)[C@H]1[C@@H]2C(=O)O[C@@H](c3ccccc3)[C@@H](c3ccccc3)N2[C@@H](c2ccc(O)cc2)[C@]12C(=O)N(C(=O)OCCOC)c1ccc(C#CCNC(N)=O)cc12 | -0.755 | 0.0896 | 0.264 | -0.303 | -0.479 | -1.33 | 0.817 (inactive) | -0.294 | 0.179 | -0.157 (inactive)
COc1ccc([C@H]2OC[C@@H]3CC4(CC=CC4)C(=O)N32)cc1 | 0.262 | -0.238 | -0.0409 | -0.58 | 0.055 | -0.301 | 0.197 (inactive) | -0.54 | 0.17 | -0.312 (inactive)
O=C1c2ccccc2[C@@]2(Cc3ccccc3N(CCN3CCOCC3)C2=O)[C@H](c2ccc(CO)cc2)N1Cc1ccccc1 | 0.668 | -0.238 | 0.402 | 0.0855 | 0.66 | 0.761 | 0.734 (inactive) | -0.605 | -0.253 | -0.273 (inactive)
[N-]=[N+]=NCc1ccccc1[C@H]1OC(c2ccc(OCCCO)cc2)=N[C@@]1(Cc1ccccc1)C(=O)NCc1ccccc1 | -0.649 | 0.399 | 0.71 | -2.04 | -3.49 | 0.343 | 0.544 (inactive) | -1.35 | -0.765 | 0.789 (inactive)
CN(C)C(=O)[C@@]1(Cc2ccccc2CN=[N+]=[N-])N=C(c2ccc(OCCCO)cc2)O[C@H]1c1ccccc1 | -0.62 | -0.476 | -1.18 | -3.03 | -3.94 | -0.807 | -0.215 (inactive) | -0.988 | -2.52 | -0.325 (inactive)
COCCOC(=O)N1C(=O)[C@@]2(c3cc(C#CCCO)ccc31)[C@H](C(=O)Nc1nc3ccccc3s1)[C@H]1C(=O)O[C@H](c3ccccc3)[C@H](c3ccccc3)N1[C@@H]2c1ccc(OCCO)cc1 | -0.324 | -0.0713 | 0.555 | -0.315 | -0.234 | -3.53 | 0.823 (inactive) | -0.371 | -1.41 | 1.24 (inactive)
COC(=O)[C@@]1(Cc2ccc(OC)cc2)[C@H]2c3cc(C(=O)N4CCCC4)n(Cc4ccc(OC)c(OC)c4)c3C[C@H]2CN1C(=O)c1ccccc1 | -0.25 | 0.525 | -1.05 | -0.128 | -0.808 | 4 | 0.0331 (inactive) | -0.16 | -0.602 | 1.21 (inactive)
COCCOC(=O)N1C(=O)[C@@]2(c3cc(C#Cc4ccc(OC)cc4)ccc31)[C@H](C(=O)N1CCCCCCC1)[C@H]1C(=O)O[C@H](c3ccccc3)[C@H](c3ccccc3)N1[C@@H]2c1ccc(OCCO)cc1 | 1.36 | 1.96 | 0.638 | -1.36 | 0.809 | 0.162 | -6.15 (inactive) | -0.19 | -0.987 | 1.62 (inactive)
